In PubChem BioAssay (Tox21) one finds Potency and outcome data, which are given here for seven compounds.

Test [1] in a line: qHTS assay to identify small molecule agonists of the androgen receptor (AR) signaling pathway in the presence of an antagonist - cell viability counter screen (AID 1259379). Further: nearly all actives have a fitted effect of over 25% in size. Further: potency means the concentration at half of the fitted maximal effect. The gist of the method:
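Counter screen for cell viability run in parallel with the AR agonist-mode luciferase assay. MDA-kb2 cells were co-treated with nilutamide (3.0uM final) and compounds, then incubated 16 hr at 37C, and CellTiter-Fluor fluorescence was measured.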
In general terms: qHTS replaces the single test concentration by a dilution series.

Test [2] is described as follows: qHTS assay to identify small molecule agonists of the estrogen receptor beta (ER-beta) signaling pathway - cell viability counter screen (AID 1259380). Further: nearly all actives have a fitted effect of over 30% in size. Further: potency means the concentration at half of the fitted maximal effect. The gist of the method: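 In this qHTS counter screen, HEK293T cells carrying an ER-beta/UAS beta-lactamase reporter, grown in 2% charcoal-stripped FBS, received compound for 16 hr; ATP-based CellTiter-Glo luminescence was then read after 30 min at room temperature.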

Test [3] is described as follows: qHTS assay to identify small molecule antagonists of the estrogen receptor beta (ER-beta) signaling pathway - cell viability counter screen (AID 1259382).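 Further: HEK293T cells carrying ER-beta-UAS-bla reporter stimulated with estradiol; series mostly up to about 92 µM; nearly all actives have a fitted effect of over 55% in size.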 The gist of the method:
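HEK293T ER-beta-UAS-bla, 2% charcoal-stripped FBS; compounds + 1nM E2 16 hr 37C; CellTiter-Glo luminescence, 30 min RT.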

Test [4] is described as follows: qHTS assay to identify small molecule agonists or antagonists of the thyroid stimulating hormone receptor (TSHR) signaling pathway - wild type cell line counter screen (AID 1259384; calls by dose curve). The gist of the method: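 Wild-type Hek293 cells, 800/well, 18 h at 37C, then compound with Ro20-1724 for 30 min RT. cAMP by HTRF (cAMP-d2/anti-cAMP cryptate), 1 h RT, fluorescence read. 15 concentrations, triplicates.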

The target in test [5] is Thyrotropin receptor (Homo sapiens) (UniProt P16473). In words: qHTS assay to identify small molecule antagonists of the thyroid stimulating hormone receptor (TSHR) signaling pathway (AID 1259385; calls by dose curve; further: nearly all actives have a fitted effect of over 20% in size). An outline of the steps:
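TSHR-HEK293 cells (800/well) plated 18 h, then compounds with Ro20-1724 and TSH at 1.5 ng/mL final, 30 min at room temperature. cAMP quantified by HTRF (cAMP-d2/anti-cAMP-cryptate, 1 h); 15 concentrations in triplicate.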

A short description of test [6]: qHTS assay to identify small molecule agonists of the estrogen receptor alpha (ER-alpha) signaling pathway in the presence of an antagonist - cell viability counter screen (AID 1259386).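 Further: series mostly up to about 92 µM; cells exposed to compounds for 22 h at 37 °C before the viability read; nearly all actives have a fitted effect of over 30% in size.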 An outline of the steps: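 Steps: 5-day stripped-FBS culture; seed and incubate 24hr; add ICI-182,780 (10.0nM final); pin 15-point compound titration; incubate 22hr at 37C; add CellTiter-Fluor at 21hr; read fluorescence.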

Test [7] deals with Progesterone receptor (Homo sapiens) (UniProt P06401). In words: qHTS assay to identify small molecule agonists of the progesterone receptor (PR) signaling pathway (AID 1346784; calls by dose curve; further: nearly all actives have a fitted effect of over 30% in size). The gist of the method:
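PR-UAS-bla HEK 293T cells (beta-lactamase reporter under UAS) in 2% charcoal-stripped FBS, dosed with 23 nL compound after 6 hr, incubated 16hr at 37C. LiveBLAzer B/G FRET substrate added, fluorescence read after 2 hours.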

Test [8] has the same target. In words: qHTS assay to identify small molecule antagonists of the progesterone receptor (PR) signaling pathway (AID 1346795; active means well fitted inhibition curve with a large enough effect in the signal ratio in the repeat runs, not every such curve was filed as active; the % refers to the signal ratio; further: potency means the concentration at half of the fitted maximal effect). An outline of the steps:
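PR-UAS-bla HEK293T cells with beta-lactamase reporter under UAS control, in 2% charcoal-stripped FBS, treated with compounds plus 1 nM promegestone (R5020, final) for 16 hr at 37C. Read-out: FRET beta-lactamase substrate fluorescence after 2 hr at room temperature.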

Test [9] can be described thus: qHTS assay to identify small molecule antagonists of the TGF-beta/Smad signaling pathway - cell viability counter screen (AID 1346824). Further: nearly all actives have a fitted effect of over 50% in size. An outline of the steps:
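SBE-bla HEK 293T cells, incubated overnight, then compound plus 0.25 ng/mL TGF-beta1 (stock added) for 5 hr at 37 C. Viability was read in the same wells by CellTiter-Glo luminescence after 30 min at room temperature.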

The nature of test [10]: qHTS assay to identify small molecule agonists of the TGF-beta/Smad signaling pathway - cell viability counter screen (AID 1346829). Further: top concentration of the series differs between compounds; nearly all actives have a fitted effect of over 45% in size. The gist of the method:
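Cytotoxicity counter screen: CellTiter-Glo luminescence (30 min, room temperature) measured in the SBE-bla HEK 293T reporter wells after 5 hr compound treatment at 37 C and the 2 hr substrate step.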

A short description of test [11]: qHTS assay to identify small molecule agonists of the TGF-beta/Smad signaling pathway (AID 1346859; active means well fitted activation curve with a large enough effect in the signal ratio in the repeat runs, not every such curve was filed as active; the % refers to the signal ratio; further: series mostly up to about 77 µM). An outline of the steps:
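SBE-bla HEK293T cells plated overnight, then compound exposure for 5 h at 37 C. Beta-lactamase reporter read with LiveBLAzer B/G FRET substrate after 2 h at room temperature, fluorescence at 405 nm excitation, 460/530 nm emission.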

In test [12] the target is Thyrotropin-releasing hormone receptor (Homo sapiens) (UniProt P34981). In words: qHTS assay to identify small molecule antagonists of the thyrotropin-releasing hormone receptor (TRHR) signaling pathway (AID 1346877; active means well fitted inhibition curve with a large enough effect in the repeat runs, not every such curve was filed as active; further: series mostly up to about 51 µM). The gist of the method:
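Human TRHR in HEK293 cells; inhibition of the intracellular calcium rise triggered by 1 nM TRH was followed by fluorescence over 3 min. Compounds were run at 15 concentrations, three replicates each.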

Test [13] has the same target. Briefly: qHTS assay to identify small molecule agonists of the thyrotropin-releasing hormone receptor (TRHR) signaling pathway (AID 1346891; calls by dose curve; further: series mostly up to about 58 µM). An outline of the steps:
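HEK293 cells expressing TRHR plated 18 h at 37 C/5% CO2, calcium dye-loaded 2 h at 37 C, then compound added (agonist mode); kinetic calcium fluorescence read 3 min at 1 s intervals; 15 concentrations in triplicate.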

The nature of test [14]: Human pregnane X receptor (PXR) small molecule agonists, qHTS cell viability counter screen (AID 1346977). Further: nearly all actives have a fitted effect of over 50% in size. Further: potency means the concentration at half of the fitted maximal effect. An outline of the steps:
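PXR-Luc HepG2 cells (2,000/well, 5% charcoal-stripped FBS) preincubated 5 hr, then exposed to compounds 24 hr at 37 C. Viability read in the same wells by CellTiter-Fluor fluorescence, reagent added at 23 hr, 1 hr incubation.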

The nature of test [15]: qHTS assay to identify small molecule antagonists of the progesterone receptor (PR) signaling pathway - cell viability counter screen (AID 1346798). Further: series mostly up to about 92 µM; nearly all actives have a fitted effect of over 50% in size. An outline of the steps: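 PR-UAS-bla HEK293T cells, 3,000/well in 2% charcoal-stripped FBS medium, dosed with compounds plus R5020 agonist and incubated 16 h at 37C. Viability then measured in the same wells by CellTiter-Glo luminescence after 30 min at RT.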

The target of test [16] is Estrogen receptor (Homo sapiens) (UniProt P03372). In words: qHTS assay to identify small molecule agonists of the estrogen receptor alpha (ER-alpha) signaling pathway in the presence of an antagonist (AID 1259383; calls by dose curve; further: top concentration of the series differs between compounds; nearly all actives have a fitted effect of over 15% in size). The gist of the method: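 ER-alpha agonism measured under antagonist challenge: 10.0nM ICI-182,780 (final) plus compound, 15 concentrations, 22hr, VM7Luc4E2 ERE-luciferase cells. Read by luminescence.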
Estrogen receptor (Homo sapiens), sequence (P03372 whole entry, looked up): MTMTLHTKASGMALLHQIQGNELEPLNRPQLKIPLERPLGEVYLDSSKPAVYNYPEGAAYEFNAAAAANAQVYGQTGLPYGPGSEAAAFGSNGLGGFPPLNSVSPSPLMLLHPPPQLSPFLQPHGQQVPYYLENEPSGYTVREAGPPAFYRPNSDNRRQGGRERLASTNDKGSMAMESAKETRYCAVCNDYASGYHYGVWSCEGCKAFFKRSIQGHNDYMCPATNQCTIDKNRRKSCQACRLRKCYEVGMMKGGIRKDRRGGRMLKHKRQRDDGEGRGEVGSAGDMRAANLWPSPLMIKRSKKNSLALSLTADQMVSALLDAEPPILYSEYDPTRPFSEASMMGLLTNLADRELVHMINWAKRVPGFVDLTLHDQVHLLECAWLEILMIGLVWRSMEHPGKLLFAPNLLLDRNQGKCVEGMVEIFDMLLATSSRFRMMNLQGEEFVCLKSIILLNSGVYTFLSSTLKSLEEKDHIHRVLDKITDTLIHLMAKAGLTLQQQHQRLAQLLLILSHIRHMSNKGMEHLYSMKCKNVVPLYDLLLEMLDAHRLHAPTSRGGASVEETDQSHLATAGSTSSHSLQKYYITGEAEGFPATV

Test [17] can be described thus: qHTS assay to identify small molecule agonists of the progesterone receptor (PR) signaling pathway - cell viability counter screen (AID 1346799; calls by dose curve; further: nearly all actives have a fitted effect of over 45% in size). The gist of the method: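 Counter screen in the PR-UAS-bla HEK293T wells (2% charcoal-stripped FBS, 16 h compound exposure at 37 C) after the bla read. CellTiter-Glo added, 30 min at room temperature, luminescence read as cell viability.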

The target in test [18] is Androgen receptor (Homo sapiens) (UniProt P10275). In words: qHTS assay to identify small molecule agonists of the androgen receptor (AR) signaling pathway in the presence of an antagonist (AID 1259381; calls by dose curve; further: nearly all actives have a fitted effect of over 15% in size). The gist of the method: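 AR antagonist background: nilutamide 3.0uM final. Cell line: MDA-kb2, MMTV-driven luciferase, responsive to both AR and GR. Exposure 16hr, 37C, no CO2; ONE-Glo luminescence.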
Androgen receptor (Homo sapiens), sequence (P10275 whole entry, looked up): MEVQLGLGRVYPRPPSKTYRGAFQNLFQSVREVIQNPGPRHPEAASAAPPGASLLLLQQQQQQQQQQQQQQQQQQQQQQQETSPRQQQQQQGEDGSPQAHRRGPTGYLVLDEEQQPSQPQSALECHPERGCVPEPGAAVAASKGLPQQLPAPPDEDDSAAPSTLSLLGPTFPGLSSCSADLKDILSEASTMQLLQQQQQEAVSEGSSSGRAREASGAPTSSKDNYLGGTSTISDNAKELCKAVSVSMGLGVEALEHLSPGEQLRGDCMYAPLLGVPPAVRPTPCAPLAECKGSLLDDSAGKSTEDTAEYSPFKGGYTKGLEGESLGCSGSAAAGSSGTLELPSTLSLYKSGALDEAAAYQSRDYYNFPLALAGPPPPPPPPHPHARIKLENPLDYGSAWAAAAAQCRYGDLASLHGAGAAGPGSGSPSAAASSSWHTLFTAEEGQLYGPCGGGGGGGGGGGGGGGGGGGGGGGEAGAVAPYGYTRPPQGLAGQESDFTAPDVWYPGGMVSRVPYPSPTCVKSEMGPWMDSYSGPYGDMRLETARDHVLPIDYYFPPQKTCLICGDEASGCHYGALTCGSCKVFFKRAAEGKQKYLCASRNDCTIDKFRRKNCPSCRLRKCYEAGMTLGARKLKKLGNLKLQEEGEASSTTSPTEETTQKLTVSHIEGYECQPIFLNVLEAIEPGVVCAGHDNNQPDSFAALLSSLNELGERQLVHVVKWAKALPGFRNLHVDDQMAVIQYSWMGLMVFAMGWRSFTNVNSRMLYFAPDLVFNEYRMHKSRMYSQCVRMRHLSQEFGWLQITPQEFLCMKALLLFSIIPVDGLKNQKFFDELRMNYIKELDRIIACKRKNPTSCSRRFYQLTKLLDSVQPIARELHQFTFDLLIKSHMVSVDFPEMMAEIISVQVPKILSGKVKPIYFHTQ

“And” between values parts separate entries of the source, which are not always exact repeats. Equal values may be shown once. Results filed as inconclusive are left out. Some compounds were tested as several samples or in several runs, with calls that do not always agree. The source made the active and inactive calls. Unless noted, the call rests on the fitted dose curve; in most records, active means well fitted curve in the direction sought with a large enough effect in the repeat runs; inconclusive means weak or mixed curves; inactive means no such curve, though single readings can be large; an effect the other way counts as inactive or inconclusive.

Progesterone receptor (Homo sapiens), sequence (P06401 whole entry, looked up): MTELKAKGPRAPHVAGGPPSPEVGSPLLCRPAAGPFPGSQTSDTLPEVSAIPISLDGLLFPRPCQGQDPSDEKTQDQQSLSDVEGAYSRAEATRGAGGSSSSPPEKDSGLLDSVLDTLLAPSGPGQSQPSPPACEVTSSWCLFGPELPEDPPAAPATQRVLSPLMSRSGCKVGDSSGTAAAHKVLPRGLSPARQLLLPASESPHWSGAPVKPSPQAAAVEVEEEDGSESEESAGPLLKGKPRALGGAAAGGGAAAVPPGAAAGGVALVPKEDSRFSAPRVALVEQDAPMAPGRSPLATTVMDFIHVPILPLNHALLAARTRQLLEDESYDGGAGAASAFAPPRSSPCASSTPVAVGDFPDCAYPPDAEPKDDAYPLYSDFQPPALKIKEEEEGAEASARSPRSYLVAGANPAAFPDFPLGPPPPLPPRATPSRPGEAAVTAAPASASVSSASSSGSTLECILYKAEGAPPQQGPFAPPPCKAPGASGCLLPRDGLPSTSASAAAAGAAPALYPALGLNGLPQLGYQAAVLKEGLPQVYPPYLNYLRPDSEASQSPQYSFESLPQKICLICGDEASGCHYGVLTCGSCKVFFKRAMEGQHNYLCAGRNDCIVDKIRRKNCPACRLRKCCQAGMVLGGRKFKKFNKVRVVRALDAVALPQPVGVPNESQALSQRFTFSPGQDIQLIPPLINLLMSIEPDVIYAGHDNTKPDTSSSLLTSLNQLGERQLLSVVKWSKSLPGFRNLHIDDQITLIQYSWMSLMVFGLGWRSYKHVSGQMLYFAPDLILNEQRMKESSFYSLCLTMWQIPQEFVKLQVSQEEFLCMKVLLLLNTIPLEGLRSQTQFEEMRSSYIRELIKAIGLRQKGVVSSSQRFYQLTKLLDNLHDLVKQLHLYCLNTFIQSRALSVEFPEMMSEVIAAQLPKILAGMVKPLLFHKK
Thyrotropin-releasing hormone receptor (Homo sapiens), sequence (P34981 whole entry, looked up): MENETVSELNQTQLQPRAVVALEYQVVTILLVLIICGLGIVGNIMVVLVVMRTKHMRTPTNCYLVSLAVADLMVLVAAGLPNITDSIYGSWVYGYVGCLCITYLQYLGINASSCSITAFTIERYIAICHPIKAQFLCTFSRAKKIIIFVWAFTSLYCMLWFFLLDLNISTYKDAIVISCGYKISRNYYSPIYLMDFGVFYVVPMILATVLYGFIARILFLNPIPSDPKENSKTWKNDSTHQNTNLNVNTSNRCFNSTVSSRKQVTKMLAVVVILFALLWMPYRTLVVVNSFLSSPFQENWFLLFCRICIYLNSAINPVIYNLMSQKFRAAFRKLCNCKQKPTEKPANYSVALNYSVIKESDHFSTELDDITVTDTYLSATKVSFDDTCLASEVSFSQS
Thyrotropin receptor (Homo sapiens), sequence (P16473 whole entry, looked up): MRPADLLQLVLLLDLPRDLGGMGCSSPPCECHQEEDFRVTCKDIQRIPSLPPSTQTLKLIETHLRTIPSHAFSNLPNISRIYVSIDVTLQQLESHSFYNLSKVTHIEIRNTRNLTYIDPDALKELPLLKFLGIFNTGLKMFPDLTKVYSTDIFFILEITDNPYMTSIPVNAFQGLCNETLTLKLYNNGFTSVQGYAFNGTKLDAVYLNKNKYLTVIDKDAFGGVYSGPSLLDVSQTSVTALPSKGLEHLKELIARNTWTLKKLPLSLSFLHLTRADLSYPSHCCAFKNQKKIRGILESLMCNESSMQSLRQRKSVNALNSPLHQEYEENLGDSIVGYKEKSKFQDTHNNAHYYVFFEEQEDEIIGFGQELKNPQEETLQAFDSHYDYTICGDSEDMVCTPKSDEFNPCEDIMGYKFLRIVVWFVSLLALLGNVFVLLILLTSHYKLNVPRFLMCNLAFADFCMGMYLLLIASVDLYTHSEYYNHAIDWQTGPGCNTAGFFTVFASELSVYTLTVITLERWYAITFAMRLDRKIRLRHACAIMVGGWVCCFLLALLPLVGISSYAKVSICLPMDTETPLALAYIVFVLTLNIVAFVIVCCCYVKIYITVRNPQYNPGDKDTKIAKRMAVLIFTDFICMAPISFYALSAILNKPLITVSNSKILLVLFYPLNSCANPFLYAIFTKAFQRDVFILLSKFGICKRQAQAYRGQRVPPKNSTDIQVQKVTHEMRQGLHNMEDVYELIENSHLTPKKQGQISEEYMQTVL

As for `Brc1cc(Oc2cc(Br)c(Br)c(Br)c2Br)c(Br)c(Br)c1Br`, the Potency result in test [1], in [3], in test [5], in test [6], in test [7] and in [8] was “inactive” each time. The Potency result in test [9], in [10], in test [12], in [13] and in test [14] was “inactive” in each case. Moreover, in [2], the Potency was 6.89 µM (active) and inactive. The result in test [4] and in [11] was inactive.

Consider `OC1CCCCCCCCCCC1`, for which the Potency result in test [1], in test [2], in [3], in [6], in test [7] and in [8] was “inactive” in each case. The Potency result in test [15], in test [9], in [10], in test [12], in test [13] and in test [14] was “inactive” in each case. For the same compound, the result in test [4] and in test [11] was inactive.

Take `Nc1ccc(Cl)cc1Cl`: the Potency result in test [1], in [2], in test [3], in test [6], in test [7] and in test [8] was “inactive” in each case. Besides, the Potency result in test [15], in [9], in [10] and in [14] was “inactive” throughout. Moreover, the result in test [4] and in test [11] was inactive.

As for `O=C(COc1ccc(Cl)cc1)N1CCN(Cc2ccc3c(c2)OCO3)CC1`, the Potency is 68.6 µM (active) and inactive in [1]; 54.5 µM (active) in test [8]. Further, the Potency entry in test [3], in test [16], in test [5], in test [6], in test [7] and in [15] was “inactive” each time. In addition, the Potency entry in [9], in [10], in test [12], in test [13] and in test [14] was “inactive” each time. Further, the outcome in test [4] and in [11] was inactive.

`CC(=O)c1ccccn1`: the Potency result in test [1], in [2], in [3], in test [6], in test [7] and in [8] was “inactive” each time. The Potency entry in test [15], in [17], in [9], in test [10], in test [12] and in test [13] was “inactive” each time. In [14], the Potency entry was “inactive”. The outcome in test [4] and in [11] was inactive.

As to `Nc1ncn([C@@H]2O[C@H](CO)[C@@H](O)[C@H]2O)c(=O)n1`, the Potency in test [2] was 5.45 µM (active); in test [14] it was 3.06 µM (active) and 3.76 µM (active). The result in test [18], in test [4] and in [11] was inactive. For the same compound, the Potency entry in [3], in test [5], in test [6], in test [15], in [17] and in test [9] was “inactive” in each case. In addition, the Potency entry in test [10], in test [12] and in [13] was “inactive” each time.

Consider `O=Cc1ccccc1O`, for which the Potency entry in test [1], in [2], in [3], in test [16], in test [5] and in test [6] was “inactive” in each case. For the same compound, the Potency result in test [7], in test [8], in test [15], in test [9], in test [10] and in test [12] was “inactive” in each case. For the same compound, the Potency entry in test [13] and in test [14] was “inactive” each time. The compound was classed as inactive in test [4] and in test [11].
